# According to PubChem BioAssay (NCATS):
# Records with an inconclusive call do not appear. Calls of active or inactive are those of the source. Calls come from the whole dose curve.
# Molecular target: Vitamin D3 receptor (Homo sapiens) (UniProt P11473)
# Assay: qHTS assay for small molecule agonists of vitamin D receptor signaling (AID 588543)
# Conditions: HEK293T VDR-UAS-bla, beta-lactamase ratio, 16 h; series mostly up to 76.8 µM
# From the text: NIH Chemical Genomics Center [NCGC]
# U.S. Environmental Protection Agency [EPA]
# National Institutes of Environmental Health Sciences [NIEHS]
# National Toxicology Program [NTP]
# The Vitamin D receptor (VDR) is a member of nuclear hormone receptor superfamily and it plays a critical role in calcium homeostasis and bone metabolism. It plays a role in inducing cell differentiation, inhibiting cell growth and in thrombogenicity. So, VDR that mediates these effects represents a pharmacological target in prevention and treatment of hyperproliferative malignancies, such as cancer and psoriasis, cardiovascular, immunological, inflammatory and renal diseases etc.
# NCGC Assay Protocol Summary
# Using a beta-lactamase reporter-gene under control of Vitamin D receptor (VDR) response element, a cell-based assay [GeneBLAzer (VDR -UAS-bla assay developed by Invitrogen] was used to measure VDR ligands signaling. GeneBLAzer VDR -UAS-bla HEK293T cells were used with assay medium containing 2% charcoal-stripped FBS. The assay was performed in clear bottom black Greiner 1536-well plates. 1-alpha,25-Dihydroxy vitaminD3 was used as a positive control in the screen. Library compounds were measured for their ability to stimulate the reporter gene activity. Compounds were screened in a titration series in 1536-well format. The fluorescence intensity (405 nm excitation, 460/530 nm emission) was measured using an EnVision plate reader. Data was normalized relative to 1-alpha,25-Dihydroxy vitaminD3 control (50 nM, 100%) and DMSO only wells (basal, 0%). Concentration-response titration points for each compound were fitted to the Hill equation yielding concentrations of half-maximal stimulation (EC50) and maximal response (efficacy) values.
# qHTS protocol for VDR beta-lactamase assay in agonist mode
# [Step] [Parameter] [Value] [Description]
# 1. Reagent; 6 uL; 2000 cells/well
# 2. Incubation; 37 C for 5 hrs
# 4. Controls (1-alpha,25-Dihydroxy vitaminD3); 23 nL,
# - Final concentrations of 50 nM and 15 nM in two columns
# 5. Incubation; 37 C for 16 hrs
# 6. Detection reagent; 1 uL of CCF4-dye
# 7. Incubation; RT for 2 hrs
# 8. Detection; Fluorescence; Envision plate reader
# Chain of Vitamin D3 receptor (Homo sapiens) (P11473 whole entry, looked up): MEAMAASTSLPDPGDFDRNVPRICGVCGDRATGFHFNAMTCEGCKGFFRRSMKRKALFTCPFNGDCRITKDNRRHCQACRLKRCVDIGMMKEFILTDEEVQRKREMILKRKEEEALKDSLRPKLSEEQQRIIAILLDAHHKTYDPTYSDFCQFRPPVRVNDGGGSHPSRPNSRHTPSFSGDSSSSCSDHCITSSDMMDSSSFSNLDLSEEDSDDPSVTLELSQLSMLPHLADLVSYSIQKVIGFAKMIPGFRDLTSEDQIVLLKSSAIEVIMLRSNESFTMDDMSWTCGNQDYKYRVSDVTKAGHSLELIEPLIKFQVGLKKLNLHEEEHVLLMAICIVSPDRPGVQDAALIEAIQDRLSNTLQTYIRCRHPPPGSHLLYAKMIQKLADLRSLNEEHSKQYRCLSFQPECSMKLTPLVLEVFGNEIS
row,Structure (SMILES),outcome
1,C[C@]12CCC(=O)C=C1CC[C@@H]1[C@@H]2C(=O)C[C@@]2(C)[C@H]1CC[C@]2(O)C(=O)CO,inactive
2,CC(=O)[C@@]1(O)CC[C@H]2[C@@H]3CCC4=CC(=O)CC[C@]4(C)[C@H]3CC[C@@]21C,inactive
3,Nc1ncn([C@@H]2O[C@H](CO)[C@@H](O)[C@H]2O)c(=O)n1,inactive
4,O=C(O)CCCCCCCC(=O)O,inactive
5,CC(C)(Oc1ccc(CCNC(=O)c2ccc(Cl)cc2)cc1)C(=O)O,inactive
6,C[C@]12C=CC(=O)C=C1CC[C@H]1[C@@H]3C[C@@H](O)[C@](O)(C(=O)CO)[C@@]3(C)C[C@H](O)[C@@]12F,inactive
7,Cc1ccc(S(=O)(=O)NC(=O)NN2CCCCCC2)cc1,inactive
8,CN=C(NC#N)NCCSCc1nc[nH]c1C,inactive
9,O=c1[nH]c(=O)n([C@H]2C[C@H](O)[C@@H](CO)O2)cc1Br,inactive
10,COc1cc(Cc2cnc(N)nc2N)cc(OC)c1OC,inactive
11,CCCCNC(=O)NS(=O)(=O)c1ccc(C)cc1,inactive
